Reference: PubChem BioAssay AID488815 (Broad Institute, 2010)
Entries with a potency or affinity are not part of this list. Records with an inconclusive call do not appear. Unmarked numbers belong to inactive results. How the calls were made is not given here.

target: CAAX prenyl protease 1 (Saccharomyces cerevisiae (strain ATCC 204508 / S288c)) (UniProt P47154); assay: yeast CAAX protease Ste24 inhibition – biochemical, S. cerevisiae, plate reader, cherry-pick, dose response (AID 488815); conditions: series mostly up to 10 µM; activity change, negative = inhibition: at the top concentration;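 further: 0% = neutral control wells and -100% = no enzyme wells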
Sequence (P47154 whole entry, looked up): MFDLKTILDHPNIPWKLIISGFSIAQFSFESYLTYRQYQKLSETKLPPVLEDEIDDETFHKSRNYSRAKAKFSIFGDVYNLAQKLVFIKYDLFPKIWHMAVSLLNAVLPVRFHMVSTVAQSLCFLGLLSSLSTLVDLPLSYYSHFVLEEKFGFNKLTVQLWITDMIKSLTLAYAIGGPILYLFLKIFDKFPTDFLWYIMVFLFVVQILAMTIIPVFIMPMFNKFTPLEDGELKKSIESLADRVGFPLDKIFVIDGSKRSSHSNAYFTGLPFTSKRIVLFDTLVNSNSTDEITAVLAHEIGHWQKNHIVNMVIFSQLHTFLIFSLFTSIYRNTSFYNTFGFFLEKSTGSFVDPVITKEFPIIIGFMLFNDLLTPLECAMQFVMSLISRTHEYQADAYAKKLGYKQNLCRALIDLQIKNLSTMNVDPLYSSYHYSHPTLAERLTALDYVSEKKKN

Compound | activity change, negative = inhibition
CCOC(=O)[C@@H]1[C@H]2COc3ccc(Br)cc3[C@@H]2N2C(=O)N(c3cccc(C)c3)C(=O)[C@]12C | 48.1%
O=[N+]([O-])c1ccc(C[n+]2c(-c3ccccc3)cc(-c3ccccc3)cc2-c2ccccc2)cc1 | 51.8%
CC(C)OCCCNC(=O)c1c(N)n(CC2CCCO2)c2nc3ccccc3nc12 (configuration not stated) | -4.71%
C=CCn1c(O)c(C(CC)=Nc2ccc(N(CC)CC)cc2)c(=O)[nH]c1=O | -2.1%
Cc1ccnc(-n2c(-c3ccco3)nc3ccccc3c2=O)c1 | 22.4%
CN1CCN(c2ccc([N+](=O)[O-])c(Sc3nncn3C)c2)CC1 | 9.28%
c1ccc(CCCN2CCN(CCOC(c3ccccc3)c3ccccc3)CC2)cc1 | 31.3%
